What all share (experiment): DAPPL (digital affinity profiling via proximity ligation, sequencing); 10 mM Tris-HCl pH 7.5, 50 mM NaCl, 1 mM DTT, 4% glycerol, room temperature, 30 min; GST-TFs on glutathione beads, 16-mer random dsDNA library, 0.1% formaldehyde crosslink after washing; high values mean tight binding
In one experiment the target is T1, FLI1 (Homo sapiens, UniProt Q01543 1-452).
T1 sequence: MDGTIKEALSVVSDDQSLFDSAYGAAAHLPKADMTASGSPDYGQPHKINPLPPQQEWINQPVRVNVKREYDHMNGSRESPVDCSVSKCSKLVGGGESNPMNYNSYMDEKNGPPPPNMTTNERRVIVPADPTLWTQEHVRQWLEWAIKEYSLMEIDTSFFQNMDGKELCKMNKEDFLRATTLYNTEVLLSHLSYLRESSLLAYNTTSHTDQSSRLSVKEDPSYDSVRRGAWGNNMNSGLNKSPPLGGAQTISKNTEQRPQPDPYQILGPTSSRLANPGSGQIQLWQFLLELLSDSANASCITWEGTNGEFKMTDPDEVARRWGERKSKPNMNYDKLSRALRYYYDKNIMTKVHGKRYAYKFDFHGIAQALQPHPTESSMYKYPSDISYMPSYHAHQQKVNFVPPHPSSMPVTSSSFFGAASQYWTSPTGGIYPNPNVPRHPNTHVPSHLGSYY
The note with it: protein: recombinant; tags: N-terminal GST; dsDNA, one strand shown. The method in brief: (§1)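 Binding signal is each hexamer's read frequency for a factor divided by its frequency in the tag-only sample. The factors were GST-fused human transcription factors from yeast, captured on glutathione beads, DNA-barcoded and pooled with that sample. Pools were incubated with 200 nmole of a random double-stranded 16-mer DNA library in Tris/NaCl/DTT/glycerol buffer at room temperature for 30 min, then washed, crosslinked with 0.1% formaldehyde, proximity-ligated with BsaI/T4 ligase (1 h, 37 °C), PCR-amplified and sequenced on an Illumina NextSeq500.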

The target in another experiment is T2, ELK1 (Homo sapiens, UniProt P19419 1-428).
T2 sequence: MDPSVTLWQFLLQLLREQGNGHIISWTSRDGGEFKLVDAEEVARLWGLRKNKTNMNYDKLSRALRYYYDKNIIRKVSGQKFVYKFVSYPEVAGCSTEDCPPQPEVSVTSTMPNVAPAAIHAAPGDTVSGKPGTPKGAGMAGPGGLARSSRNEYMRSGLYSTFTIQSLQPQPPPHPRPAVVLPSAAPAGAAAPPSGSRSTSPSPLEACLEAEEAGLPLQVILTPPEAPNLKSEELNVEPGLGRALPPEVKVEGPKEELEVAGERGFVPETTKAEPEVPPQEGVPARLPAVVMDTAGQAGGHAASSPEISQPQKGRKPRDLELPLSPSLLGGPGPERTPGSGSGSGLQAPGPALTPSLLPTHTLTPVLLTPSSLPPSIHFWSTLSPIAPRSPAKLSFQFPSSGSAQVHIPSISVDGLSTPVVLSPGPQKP
The settings on record: protein: recombinant; tags: N-terminal GST; dsDNA, one strand shown. The method in brief:
as §1

In another experiment the target is T3, GABPA (Homo sapiens, UniProt Q06546 1-454).
T3 sequence: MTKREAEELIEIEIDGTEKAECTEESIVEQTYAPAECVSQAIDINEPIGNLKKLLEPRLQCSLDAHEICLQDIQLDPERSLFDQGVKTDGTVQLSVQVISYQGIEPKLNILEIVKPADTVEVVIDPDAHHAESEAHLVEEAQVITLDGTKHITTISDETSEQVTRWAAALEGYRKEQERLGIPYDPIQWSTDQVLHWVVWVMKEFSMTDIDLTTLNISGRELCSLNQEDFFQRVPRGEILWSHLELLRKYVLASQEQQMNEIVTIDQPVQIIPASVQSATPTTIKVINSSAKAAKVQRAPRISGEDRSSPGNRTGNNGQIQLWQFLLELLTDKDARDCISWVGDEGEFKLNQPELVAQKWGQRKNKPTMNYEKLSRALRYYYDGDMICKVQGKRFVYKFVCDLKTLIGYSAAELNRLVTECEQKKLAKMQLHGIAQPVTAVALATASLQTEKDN
The note with it: protein: recombinant; tags: N-terminal GST; dsDNA, one strand shown. An outline of the steps:
as §1

Another experiment deals with T4, ERG (Homo sapiens, UniProt P11308 1-479).
T4 sequence: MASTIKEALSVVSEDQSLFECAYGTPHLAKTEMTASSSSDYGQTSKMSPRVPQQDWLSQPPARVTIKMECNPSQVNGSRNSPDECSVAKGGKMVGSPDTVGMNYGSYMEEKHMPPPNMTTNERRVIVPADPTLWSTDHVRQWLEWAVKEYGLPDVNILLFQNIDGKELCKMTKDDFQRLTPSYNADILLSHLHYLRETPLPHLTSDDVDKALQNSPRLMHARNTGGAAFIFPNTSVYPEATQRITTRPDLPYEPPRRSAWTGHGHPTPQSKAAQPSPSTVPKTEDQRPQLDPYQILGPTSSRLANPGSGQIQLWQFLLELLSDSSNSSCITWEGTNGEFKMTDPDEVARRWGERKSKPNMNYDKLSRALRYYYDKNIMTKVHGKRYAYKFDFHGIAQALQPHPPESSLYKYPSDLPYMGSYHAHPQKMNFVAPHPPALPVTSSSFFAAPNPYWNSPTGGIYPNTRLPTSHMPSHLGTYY
The note with it: protein: recombinant; tags: N-terminal GST; dsDNA, one strand shown. An outline of the steps: as §1

The target of a further experiment is ELF1 (Homo sapiens, UniProt P32519 1-619). The settings on record: protein: recombinant; tags: N-terminal GST; dsDNA, one strand shown. An outline of the steps: as §1
The target of the next experiment is T5, EHF (Homo sapiens, UniProt Q9NZC4 1-300).
T5 sequence: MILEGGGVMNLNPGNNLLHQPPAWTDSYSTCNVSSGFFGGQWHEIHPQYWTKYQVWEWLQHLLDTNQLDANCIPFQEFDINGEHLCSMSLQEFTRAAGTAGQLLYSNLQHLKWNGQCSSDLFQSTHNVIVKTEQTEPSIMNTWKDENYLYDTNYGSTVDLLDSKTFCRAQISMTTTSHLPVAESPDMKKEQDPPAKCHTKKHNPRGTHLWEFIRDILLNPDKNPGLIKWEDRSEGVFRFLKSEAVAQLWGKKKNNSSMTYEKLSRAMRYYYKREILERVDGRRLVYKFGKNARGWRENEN
The settings on record: protein: recombinant; tags: N-terminal GST; dsDNA, one strand shown. The method in brief: as §1

Another experiment deals with SPI1 (Homo sapiens, UniProt P17947 1-270). The note with it: protein: recombinant; tags: N-terminal GST; dsDNA, one strand shown. The method in brief:
as §1

The next experiment concerns the target SPIB (Homo sapiens, UniProt Q01892 1-262). The note with it: protein: recombinant; tags: N-terminal GST; dsDNA, one strand shown. An outline of the steps: as §1
The next experiment deals with T6, ELK3 (Homo sapiens, UniProt P41970 1-407).
T6 sequence: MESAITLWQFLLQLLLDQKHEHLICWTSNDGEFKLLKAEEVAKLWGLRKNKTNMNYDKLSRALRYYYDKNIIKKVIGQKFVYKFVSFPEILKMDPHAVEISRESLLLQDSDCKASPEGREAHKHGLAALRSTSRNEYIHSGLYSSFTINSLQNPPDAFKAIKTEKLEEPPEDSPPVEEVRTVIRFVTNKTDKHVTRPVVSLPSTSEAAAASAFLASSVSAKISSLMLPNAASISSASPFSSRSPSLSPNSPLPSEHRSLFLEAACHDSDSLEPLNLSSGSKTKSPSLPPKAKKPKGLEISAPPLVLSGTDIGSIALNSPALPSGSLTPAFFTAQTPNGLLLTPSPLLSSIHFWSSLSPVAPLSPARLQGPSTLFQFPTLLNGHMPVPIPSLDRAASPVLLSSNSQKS
The settings on record: protein: recombinant; tags: N-terminal GST; dsDNA, one strand shown. An outline of the steps:
as §1

A further experiment addresses T7, FEV (Homo sapiens, UniProt Q99581 1-238).
T7 sequence: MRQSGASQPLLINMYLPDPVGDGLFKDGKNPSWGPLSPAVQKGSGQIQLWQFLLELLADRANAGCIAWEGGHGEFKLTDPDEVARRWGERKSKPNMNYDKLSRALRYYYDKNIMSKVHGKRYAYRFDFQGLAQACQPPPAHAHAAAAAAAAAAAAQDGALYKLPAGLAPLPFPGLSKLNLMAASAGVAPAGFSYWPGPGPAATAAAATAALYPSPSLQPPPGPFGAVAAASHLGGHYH
The note with it: protein: recombinant; tags: N-terminal GST; dsDNA, one strand shown. An outline of the steps:
as §1

Another experiment addresses ETV5 (Homo sapiens, UniProt P41161 1-510). The settings on record: protein: recombinant; tags: N-terminal GST; dsDNA, one strand shown. The method in brief:
as §1

The target in a further experiment is HSF1 (Homo sapiens, UniProt Q00613 1-529). The settings on record: protein: recombinant; tags: N-terminal GST; chain copies: 3; dsDNA, one strand shown. An outline of the steps: as §1
The next experiment has as its target T8, SPIC (Homo sapiens, UniProt Q8N5J4 1-248).
T8 sequence: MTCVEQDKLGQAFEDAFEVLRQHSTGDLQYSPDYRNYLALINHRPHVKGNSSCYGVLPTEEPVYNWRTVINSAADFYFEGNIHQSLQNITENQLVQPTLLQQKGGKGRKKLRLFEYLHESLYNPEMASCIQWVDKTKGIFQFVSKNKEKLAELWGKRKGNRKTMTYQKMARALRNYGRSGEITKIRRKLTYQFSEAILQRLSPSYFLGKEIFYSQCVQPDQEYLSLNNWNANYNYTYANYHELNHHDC
The settings on record: protein: recombinant; tags: N-terminal GST; dsDNA, one strand shown. The method in brief:
as §1

A further experiment addresses ELF4 (Homo sapiens, UniProt Q99607 1-663). The note with it: protein: recombinant; tags: N-terminal GST; dsDNA, one strand shown. An outline of the steps: as §1
The next experiment has as its target T9, ELK4 (Homo sapiens, UniProt P28324-2 1-405).
T9 sequence: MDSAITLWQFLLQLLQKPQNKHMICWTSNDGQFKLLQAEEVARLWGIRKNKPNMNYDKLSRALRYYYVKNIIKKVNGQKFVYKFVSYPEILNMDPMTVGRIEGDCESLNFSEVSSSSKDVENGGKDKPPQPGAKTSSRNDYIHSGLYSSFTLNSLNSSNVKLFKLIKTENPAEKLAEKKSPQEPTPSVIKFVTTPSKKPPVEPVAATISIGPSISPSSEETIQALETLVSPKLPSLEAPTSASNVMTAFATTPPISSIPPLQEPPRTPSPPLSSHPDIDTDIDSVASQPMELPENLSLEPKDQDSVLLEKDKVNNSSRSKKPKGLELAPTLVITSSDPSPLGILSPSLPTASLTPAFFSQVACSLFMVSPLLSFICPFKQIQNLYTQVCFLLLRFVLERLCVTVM
The settings on record: protein: recombinant; tags: N-terminal GST; dsDNA, one strand shown. An outline of the steps:
as §1

For a further experiment, the target named is T10, ETV2 (Homo sapiens, UniProt O00321 1-342).
T10 sequence: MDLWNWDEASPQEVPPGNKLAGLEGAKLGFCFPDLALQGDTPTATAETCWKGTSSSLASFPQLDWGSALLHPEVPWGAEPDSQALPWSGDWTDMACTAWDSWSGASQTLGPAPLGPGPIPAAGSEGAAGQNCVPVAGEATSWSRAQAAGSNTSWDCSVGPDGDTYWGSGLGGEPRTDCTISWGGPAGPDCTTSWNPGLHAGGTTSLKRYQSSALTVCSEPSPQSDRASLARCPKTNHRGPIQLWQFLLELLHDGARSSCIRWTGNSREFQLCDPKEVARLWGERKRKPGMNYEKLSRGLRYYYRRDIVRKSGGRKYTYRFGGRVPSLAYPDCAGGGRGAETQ
The note with it: protein: recombinant; tags: N-terminal GST; dsDNA, one strand shown. The method in brief:
as §1

A further experiment concerns the target T11, ELF3 (Homo sapiens, UniProt P78545 1-371).
T11 sequence: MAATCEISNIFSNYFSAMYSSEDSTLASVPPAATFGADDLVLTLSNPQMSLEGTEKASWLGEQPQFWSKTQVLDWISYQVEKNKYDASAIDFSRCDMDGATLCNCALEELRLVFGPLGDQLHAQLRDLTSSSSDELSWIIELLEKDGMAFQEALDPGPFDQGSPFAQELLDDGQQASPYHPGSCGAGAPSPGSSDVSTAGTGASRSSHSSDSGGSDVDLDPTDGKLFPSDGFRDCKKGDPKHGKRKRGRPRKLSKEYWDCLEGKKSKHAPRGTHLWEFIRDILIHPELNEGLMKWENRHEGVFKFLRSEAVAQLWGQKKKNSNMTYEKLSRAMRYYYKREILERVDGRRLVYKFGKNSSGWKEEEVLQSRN
The note with it: protein: recombinant; tags: N-terminal GST; dsDNA, one strand shown. An outline of the steps: as §1

In the next experiment the target is CRX (Homo sapiens, UniProt O43186 1-299). The note with it: protein: recombinant; tags: N-terminal GST; dsDNA, one strand shown. The method in brief: as §1
For another experiment, the target named is ETV1 (Homo sapiens, UniProt P50549 1-477). The settings on record: protein: recombinant; tags: N-terminal GST; dsDNA, one strand shown. The method in brief: as §1
Chain of ETV1 (P50549 whole entry): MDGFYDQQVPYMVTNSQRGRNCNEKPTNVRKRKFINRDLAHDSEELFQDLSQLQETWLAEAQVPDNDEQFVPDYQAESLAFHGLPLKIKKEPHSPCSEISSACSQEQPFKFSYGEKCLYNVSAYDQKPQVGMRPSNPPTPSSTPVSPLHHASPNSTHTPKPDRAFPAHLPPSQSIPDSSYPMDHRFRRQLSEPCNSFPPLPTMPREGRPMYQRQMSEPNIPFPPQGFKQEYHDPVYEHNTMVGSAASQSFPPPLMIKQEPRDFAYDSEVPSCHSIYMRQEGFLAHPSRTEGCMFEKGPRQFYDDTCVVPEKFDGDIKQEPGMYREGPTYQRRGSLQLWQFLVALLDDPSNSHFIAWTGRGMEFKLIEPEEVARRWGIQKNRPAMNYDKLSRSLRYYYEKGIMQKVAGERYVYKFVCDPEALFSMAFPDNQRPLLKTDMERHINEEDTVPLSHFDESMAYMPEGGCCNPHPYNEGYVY

Chain of CRX (O43186 whole entry): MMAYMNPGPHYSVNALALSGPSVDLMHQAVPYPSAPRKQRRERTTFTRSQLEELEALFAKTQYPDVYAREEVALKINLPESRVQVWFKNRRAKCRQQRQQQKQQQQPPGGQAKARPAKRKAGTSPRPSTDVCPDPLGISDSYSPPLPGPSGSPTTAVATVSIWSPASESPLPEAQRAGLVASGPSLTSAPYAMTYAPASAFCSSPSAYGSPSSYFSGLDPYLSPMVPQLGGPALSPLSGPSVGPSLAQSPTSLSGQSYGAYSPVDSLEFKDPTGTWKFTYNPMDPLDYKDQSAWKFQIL
Chain of SPIB (Q01892 whole entry): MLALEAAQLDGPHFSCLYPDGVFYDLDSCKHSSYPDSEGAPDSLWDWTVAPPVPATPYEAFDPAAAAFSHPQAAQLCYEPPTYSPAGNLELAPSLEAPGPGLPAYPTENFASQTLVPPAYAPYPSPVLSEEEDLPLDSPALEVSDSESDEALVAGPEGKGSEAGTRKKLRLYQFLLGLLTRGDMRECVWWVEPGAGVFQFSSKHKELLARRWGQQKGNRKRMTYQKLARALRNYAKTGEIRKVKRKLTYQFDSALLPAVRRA
Chain of HSF1 (Q00613 whole entry): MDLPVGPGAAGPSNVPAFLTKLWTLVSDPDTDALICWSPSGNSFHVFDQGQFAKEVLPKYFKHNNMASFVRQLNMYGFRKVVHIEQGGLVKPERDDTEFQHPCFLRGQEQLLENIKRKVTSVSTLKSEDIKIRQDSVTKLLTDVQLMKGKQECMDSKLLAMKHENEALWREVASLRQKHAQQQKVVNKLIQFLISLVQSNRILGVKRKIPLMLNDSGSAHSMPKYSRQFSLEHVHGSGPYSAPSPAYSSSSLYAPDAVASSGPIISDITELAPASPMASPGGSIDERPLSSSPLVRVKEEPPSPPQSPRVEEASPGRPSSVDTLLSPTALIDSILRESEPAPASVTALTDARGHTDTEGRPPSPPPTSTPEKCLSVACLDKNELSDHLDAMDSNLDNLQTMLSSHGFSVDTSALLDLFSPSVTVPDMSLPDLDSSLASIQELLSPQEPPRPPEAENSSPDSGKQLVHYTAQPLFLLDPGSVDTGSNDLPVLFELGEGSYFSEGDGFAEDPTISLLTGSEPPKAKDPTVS
Chain of ETV5 (P41161 whole entry): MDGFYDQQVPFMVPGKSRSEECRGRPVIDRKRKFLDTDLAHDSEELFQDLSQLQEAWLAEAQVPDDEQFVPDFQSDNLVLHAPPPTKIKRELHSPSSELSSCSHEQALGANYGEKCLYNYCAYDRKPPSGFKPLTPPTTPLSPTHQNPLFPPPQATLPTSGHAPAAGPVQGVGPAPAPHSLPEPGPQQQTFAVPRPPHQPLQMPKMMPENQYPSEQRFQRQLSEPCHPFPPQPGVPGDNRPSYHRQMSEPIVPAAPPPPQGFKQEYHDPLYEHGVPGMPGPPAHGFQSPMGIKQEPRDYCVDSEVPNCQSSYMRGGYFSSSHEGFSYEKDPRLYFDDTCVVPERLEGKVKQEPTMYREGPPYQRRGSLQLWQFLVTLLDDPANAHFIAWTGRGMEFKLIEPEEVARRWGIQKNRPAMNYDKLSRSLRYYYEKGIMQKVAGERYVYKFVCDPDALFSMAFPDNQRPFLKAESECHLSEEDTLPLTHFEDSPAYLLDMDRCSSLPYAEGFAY
Chain of ELF1 (P32519 whole entry): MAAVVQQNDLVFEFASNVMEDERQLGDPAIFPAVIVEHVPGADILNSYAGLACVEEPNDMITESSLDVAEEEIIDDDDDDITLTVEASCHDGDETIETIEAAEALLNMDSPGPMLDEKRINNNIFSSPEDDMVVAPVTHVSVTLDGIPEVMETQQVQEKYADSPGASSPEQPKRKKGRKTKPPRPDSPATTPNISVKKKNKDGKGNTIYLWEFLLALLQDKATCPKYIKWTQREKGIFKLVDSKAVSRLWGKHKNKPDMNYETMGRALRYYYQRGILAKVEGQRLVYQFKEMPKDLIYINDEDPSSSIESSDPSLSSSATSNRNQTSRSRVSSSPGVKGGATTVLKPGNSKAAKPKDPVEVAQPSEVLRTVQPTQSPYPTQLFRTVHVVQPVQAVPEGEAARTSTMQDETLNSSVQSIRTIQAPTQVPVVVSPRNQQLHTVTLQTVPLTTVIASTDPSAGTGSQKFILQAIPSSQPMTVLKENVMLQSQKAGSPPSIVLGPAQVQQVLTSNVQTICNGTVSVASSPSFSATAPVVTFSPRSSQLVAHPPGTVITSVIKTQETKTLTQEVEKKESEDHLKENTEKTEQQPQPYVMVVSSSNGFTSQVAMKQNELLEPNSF
Chain of ELF4 (Q99607 whole entry): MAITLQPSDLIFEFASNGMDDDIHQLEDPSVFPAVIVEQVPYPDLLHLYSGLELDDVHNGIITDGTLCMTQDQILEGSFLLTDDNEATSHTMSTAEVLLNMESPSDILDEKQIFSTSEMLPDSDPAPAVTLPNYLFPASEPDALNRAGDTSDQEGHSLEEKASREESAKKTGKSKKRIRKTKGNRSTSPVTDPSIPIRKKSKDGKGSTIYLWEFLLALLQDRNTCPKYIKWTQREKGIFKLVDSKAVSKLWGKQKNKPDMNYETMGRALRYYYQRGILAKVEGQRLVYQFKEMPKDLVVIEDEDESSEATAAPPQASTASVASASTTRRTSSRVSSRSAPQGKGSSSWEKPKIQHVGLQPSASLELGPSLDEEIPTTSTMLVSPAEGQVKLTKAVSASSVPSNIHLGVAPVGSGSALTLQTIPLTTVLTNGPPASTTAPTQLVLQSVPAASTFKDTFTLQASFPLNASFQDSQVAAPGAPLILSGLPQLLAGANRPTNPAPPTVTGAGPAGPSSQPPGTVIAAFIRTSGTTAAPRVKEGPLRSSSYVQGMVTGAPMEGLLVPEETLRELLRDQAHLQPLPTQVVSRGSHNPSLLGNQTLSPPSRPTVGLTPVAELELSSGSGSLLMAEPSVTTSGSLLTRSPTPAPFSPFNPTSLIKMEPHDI

For the sequence ACTTAA, the binding signal with FLI1 is 1.17 fold enrichment (6-mer frequency, TF over GST control); in the experiment with ELK1 it was 1.23 fold enrichment (6-mer frequency, TF over GST control); with GABPA it was 1.22 fold enrichment (6-mer frequency, TF over GST control); with ERG, 1.11 fold enrichment (6-mer frequency, TF over GST control); in the experiment with ELF1 it was 1.18 fold enrichment (6-mer frequency, TF over GST control); in the experiment with EHF, 1.31 fold enrichment (6-mer frequency, TF over GST control). The binding signal with SPI1 is 1.24 fold enrichment (6-mer frequency, TF over GST control); with SPIB it was 1.18 fold enrichment (6-mer frequency, TF over GST control); in the experiment with ELK3 it was 1.24 fold enrichment (6-mer frequency, TF over GST control); with FEV it was 1.15 fold enrichment (6-mer frequency, TF over GST control); in the experiment with ETV5, 1.2 fold enrichment (6-mer frequency, TF over GST control); with HSF1 it was 1.67 fold enrichment (6-mer frequency, TF over GST control). Besides, the binding signal in the experiment with SPIC is 1.25 fold enrichment (6-mer frequency, TF over GST control); in the experiment with ELF4, 1.19 fold enrichment (6-mer frequency, TF over GST control); with ELK4 it was 1.14 fold enrichment (6-mer frequency, TF over GST control); in the experiment with ETV2 it was 1.16 fold enrichment (6-mer frequency, TF over GST control); with ELF3, 1.15 fold enrichment (6-mer frequency, TF over GST control); with CRX it was 2.66 fold enrichment (6-mer frequency, TF over GST control). The binding signal with ETV1 is 1.25 fold enrichment (6-mer frequency, TF over GST control).

(Values after PMC7862700, “An all-to-all approach to the identification of sequence-specific readers for epigenetic DNA modifications on cytosine”.)
